# Measured values reported in the supplement of paper PMC10670038.
# Counter-ions that a name gives are not always drawn. ± gives the standard deviation of the averaged measurements. In all, about 2,000 compounds were measured (“relative cell viability vs DMSO, compound + 0.2 uM CuET”: median about 1, lowest 2% from about 0.25 on). For the sample, the lowest values were picked, then their nearest neighbours and some compounds at random.
# System: TE10
# Experiment: relative cell viability vs DMSO, compound + 0.2 uM CuET (fraction); TE10 is an esophageal squamous carcinoma line; higher = less cytotoxic
# Settings: 2 µM; co-treatment: CuET (bis(diethyldithiocarbamate)copper) 0.2 uM; 48 h
# Method: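 TE10 ESCC cells (1,000/well, 384-well plates) were treated with Selleck bioactive library compounds at 2 uM combined with 0.2 uM CuET (copper diethyldithiocarbamate) for 48 h. Viability was read by CellTiter-Glo and expressed relative to DMSO wells. Two technical replicates (A, B).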
row,Structure (SMILES),relative cell viability
1,Cc1ccc(S(=O)(=O)c2ccc([N+](=O)[O-])o2)cc1,0.175 ± 0.0036
2,NC(=O)N/N=C/c1ccc([N+](=O)[O-])o1 [Nitrofural],1.3 ± 0.033
3,Nc1ccc(S(=O)(=O)Nc2ncccn2)cc1 [Sulfadiazine],1.03 ± 0.045
4,CNS(=O)(=O)CCc1ccc2[nH]cc(C3CCN(C)CC3)c2c1 [Naratriptan],1.2 ± 0.1
5,CCN(CCO)CCCOc1ccc2c(Nc3cc(CC(=O)Nc4cccc(F)c4)[nH]n3)ncnc2c1 [Barasertib (AZD1152-HQPA)],1.25 ± 0.26
6,CC(C)C[C@@H](C=O)NC(=O)[C@H](CC(C)C)NC(=O)[C@H](CC(C)C)NC(=O)OCc1ccccc1,0.223 ± 0.006
7,CC(NC(=O)C(Cc1ccccc1)NC(=O)OCc1ccccc1)C(=O)CF (stereo unspecified),1.14 ± 0.028
8,CCCC[C@@H](C=O)NC(=O)[C@H](CC(C)C)NC(=O)OCc1ccccc1 [Calpeptin],1.12 ± 0.036
9,C[C@]12CCC(=O)C=C1[C@@H]1C[C@@H]1[C@H]1[C@@H]3[C@@H]4C[C@@H]4[C@@]4(CCC(=O)O4)[C@@]3(C)CC[C@@H]12 [Drospirenone],0.77 ± 0.4
10,CC(=O)NC(Cc1ccc(O)cc1)C(=O)NC(CCCN=C(N)N)C(=O)NC(Cc1ccccc1)C(N)=O (stereo unspecified),0.977 ± 0.19
11,CC(C)c1nc(CN(C)C(=O)N[C@@H](CCN2CCOCC2)C(=O)N[C@H](CC[C@H](Cc2ccccc2)NC(=O)OCc2cncs2)Cc2ccccc2)cs1 [Cobicistat (GS-9350)],0.957 ± 0.025
12,COC(=O)[C@H](Cc1ccccc1)NC(=O)[C@@H](N)CC(=O)O [Aspartame],1.09 ± 0.034
13,COc1ccc(C[C@H](NC(=O)[C@H](C)NC(=O)CN2CCOCC2)C(=O)N[C@@H](Cc2ccccc2)C(=O)[C@@]2(C)CO2)cc1,0.198 ± 0.0095
14,CC(C)C[C@H](NC(=O)[C@H](Cc1ccccc1)NC(=O)c1cnccn1)B(O)O [Bortezomib (PS-341)],0.348 ± 0.058
15,COC[C@H](NC(=O)c1cnc(C)s1)C(=O)N[C@@H](COC)C(=O)N[C@@H](Cc1ccccc1)C(=O)[C@@]1(C)CO1 [Oprozomib (ONX 0912)],0.182 ± 0.0023
16,O=C(Cc1ccc(-c2ccc(OCCN3CCOCC3)cc2)cn1)NCc1ccccc1,0.827 ± 0.037
17,CC(C)CC(CC(=O)NO)C(=O)N[C@@H](Cc1ccc2ccccc2c1)C(=O)N[C@@H](C)C(=O)NCCN (stereo partly specified),1.19 ± 0.051
18,CC(C)C[C@H](NC(=O)[C@H](CCc1ccccc1)NC(=O)CN1CCOCC1)C(=O)N[C@@H](Cc1ccccc1)C(=O)N[C@@H](CC(C)C)C(=O)[C@@]1(C)CO1 [Carfilzomib (PR-171)],0.198 ± 0.019
19,Cc1c(-c2ccnn2C)cc(C(=O)NCc2ccc(S(C)(=O)=O)cn2)c(=O)n1-c1cccc(C(F)(F)F)c1 [Alvelestat (AZD9668)],0.993 ± 0.044
20,CC(C)(C)c1cnc(CSc2cnc(NC(=O)C3CCNCC3)s2)o1,0.963 ± 0.093
21,COc1c2ccoc2cc2oc(=O)ccc12 [Bergapten],1.12 ± 0.038
22,CCC(=O)O[C@]1(C(=O)SCF)[C@H](C)C[C@H]2[C@@H]3C[C@H](F)C4=CC(=O)C=C[C@]4(C)[C@@]3(F)[C@@H](O)C[C@@]21C [Fluticasone propionate],1.02 ± 0.043

row,Structure (SMILES),relative cell viability
1,Oc1c(Br)cc(Br)c2cccnc12 [Broxyquinoline],0.689 ± 0.033
2,O=S(=O)(O)c1cc(O)ccc1O [Ethamsylate],1.08 ± 0.096
3,C=CCc1ccc(O)c(-c2cc(CC=C)ccc2O)c1 [Magnolol],1.02 ± 0.057
4,O=S(=O)(O)CCS [Mesna],1.08 ± 0.024
5,CN1CCN(Cc2ccc(NC(=O)Cc3ccc(Oc4cc(NC(=O)C5CC5)ncn4)cc3)cc2C(F)(F)F)CC1,0.9884 ± 0.0017
6,CCS(=O)(=O)Nc1ccc2[nH]c(O)c(C(=Nc3ccc(CN4CCCCC4)cc3)c3ccccc3)c2c1 [Hesperadin],0.5395 ± 0.0028
7,CCOC(=O)C1=C(N)Oc2ccc(Cl)cc2C1C(C#N)C(=O)OCC (stereo unspecified),0.663 ± 0.023
8,CN[C@@H](C)C(=O)N[C@H](C(=O)N1CCC[C@H]1C(=O)N[C@H](C(=O)NCCCCCCNC(=O)[C@@H](NC(=O)[C@@H]1CCCN1C(=O)[C@@H](NC(=O)[C@H](C)NC)C1CCCCC1)C(c1ccccc1)c1ccccc1)C(c1ccccc1)c1ccccc1)C1CCCCC1,0.437 ± 0.011
9,CC(C)(C)c1[nH]cnc1/C=c1\[nH]c(=O)/c(=C/c2ccccc2)[nH]c1=O [Plinabulin (NPI-2358)],0.753 ± 0.058
10,NCC(=O)Nc1ccc(-n2nc(C(F)(F)F)cc2-c2ccc3c(ccc4ccccc43)c2)cc1,0.649 ± 0.017
11,COc1nc(-c2ccc3c(c2)OCO3)n(-c2ccc(NC(=O)CSc3ccccc3)cc2)n1 [SecinH3],1.25 ± 0.17
12,COCCOc1nc(-c2ccc(Cl)c(Cl)c2)n(-c2ccc(NC(=O)CCl)cc2)n1 [MI-2 (MALT1 inhibitor)],0.115 ± 0.0096
13,CN(C)c1cc(NC(=O)CNC(C)(C)C)c(O)c2c1CC1CC3C(N(C)C)C(=O)C(C(N)=O)=C(O)C3(O)C(=O)C1=C2O (stereo unspecified) [Tigecycline],0.994 ± 0.068
14,O=Nc1c(-c2c(O)[nH]c3cc(Br)ccc23)[nH]c2ccccc12,1.083 ± 0.0023
15,C[N+]1(C)[C@@H]2C[C@@H](OC(=O)C(O)(c3cccs3)c3cccs3)C[C@H]1[C@@H]1O[C@@H]12 [Tiotropium Bromide hydrate],0.962 ± 0.027
16,C=C1CC2(O)OC3(CC2C(C)C)C(C)CCC13 (stereo unspecified) [Curcumol],0.838 ± 0.028
17,CC(C)[C@H](C(=O)Nc1ccc(C(=O)NO)cc1)c1ccccc1,0.178 ± 0.0071
18,CC(=O)Nc1ccc(C(=O)Nc2ccccc2N)cc1 [CI994 (Tacedinaline)],1.23 ± 0.26
19,CCCCN(Cc1ccc(C(=O)NO)cc1)C(=O)Nc1ccccc1 [Nexturastat A],0.837 ± 0.056
20,Cc1c(C(=O)NN2CCCCC2)nn(-c2ccc(Cl)cc2Cl)c1-c1ccc(Cl)cc1 [Rimonabant],0.716 ± 0.15
21,NC1=N[C@@]2(c3cc(NC(=O)c4ccc(F)cn4)ccc3F)COC[C@H]2CS1,0.948 ± 0.07
22,O=C(O)C(Cc1ccccc1[N+](=O)[O-])=NNc1nc(-c2ccc(Cl)c(Cl)c2)cs1,1.04 ± 0.16

row,Structure (SMILES),relative cell viability
1,COc1cc(-c2ncn(/C=C\C(=O)OC(C)C)n2)cc(C(F)(F)F)c1,0.25 ± 0.0078
2,O=C(/C=C/n1cnc(-c2cc(C(F)(F)F)cc(C(F)(F)F)c2)n1)N1CC(F)(F)C1,0.355 ± 0.025
3,O=C(/C=C\n1cnc(-c2cc(C(F)(F)F)cc(C(F)(F)F)c2)n1)NNc1cnccn1,0.29 ± 0.015
4,C=CS(=O)(=O)NC1CCN(C(=O)CNc2cc(I)c(Cl)cc2OC)CC1 [K-Ras(G12C) inhibitor 9],0.699 ± 0.08
5,O=C(NOCC1CC1)c1ccc(F)c(F)c1Nc1ccc(I)cc1Cl,0.64 ± 0.17
6,Cc1cccc(-c2[nH]ncc2-c2ccc3ncccc3n2)n1,1.04 ± 0.0027
7,O=C(CCCCCCNC(=O)c1cnc(N(c2ccccc2)c2ccccc2)nc1)NO [Rocilinostat (ACY-1215)],0.8907 ± 0.0072
8,CC(C)(C)OC(=O)Nc1ccc(-c2cc(C(=O)NCCCCCCC(=O)NO)no2)cc1,0.244 ± 0.003
9,CN(C)c1ccc(C(=O)NCCCCCCC(=O)NO)cc1,0.322 ± 0.042
10,C[C@@H]1COC(Nc2ccc3ncnc(Nc4ccc(OCc5nccs5)c(Cl)c4)c3c2)=N1 [Varlitinib],1.04 ± 0.086
11,S=C=Nc1cccc(NC(=S)NCCCCNC(=S)Nc2cccc(N=C=S)c2)c1,1.2 ± 0.15
12,CCn1c(=O)c(-c2ccc(-c3cncs3)cc2Cl)cc2cnc(Nc3ccc(N4CCN(C)CC4)cc3)nc21,0.183 ± 0.025
13,C=CCn1c(=O)c2cnc(Nc3ccc(N4CCN(C)CC4)cc3)nc2n1-c1cccc(C(C)(C)O)n1,0.559 ± 0.038
14,C=CC(=O)Nc1cccc(Sc2nc(Nc3ccc(N4CCN(C)CC4)cc3)ncc2Cl)c1,0.846 ± 0.02
15,COc1cc2ncnc(Oc3cccc(NC(=O)Nc4cc(C(C)(C)C(F)(F)F)on4)c3)c2cc1OC,1.1 ± 0.061
16,COc1cc(OC)c(NC(=O)Nc2cc(C)on2)cc1Cl,1.1 ± 0.05
17,CCN1C(=CC(C)=O)Sc2ccc(OC)cc21,1.11 ± 0.11
18,CC(CCC(=O)NCCS(=O)(=O)O)C1CCC2C3C(O)CC4CC(O)CCC4(C)C3CCC12C (stereo unspecified) [Sodium Tauroursodeoxycholate (TUDC)],1.24 ± 0.12
19,O=C1C(Cl)=C(N2CCOCC2)C(=O)N1c1ccc(Cl)c(Cl)c1,1.17 ± 0.026
20,COc1cc(/C=C/C(=O)CC(=O)/C=C/c2ccc(O)c(OC)c2)ccc1O [Curcumin],0.656 ± 0.023
21,COc1cc(/C=C/C(=O)O)ccc1O [Ferulic Acid],1.21 ± 0.12
22,COc1ccc(/C=C/C(=O)C2(C(=O)/C=C/c3ccc(OC)c(OC)c3)CCCCC2)cc1OC,0.238 ± 0.01

row,Structure (SMILES),relative cell viability
1,O=C1c2c(O)cccc2C([C@@H]2O[C@H](CO)[C@@H](O)[C@H](O)[C@H]2O)c2cc(CO)cc(O)c21 (stereo partly specified) [Aloin],1.1 ± 0.12
2,N#Cc1ccc(COC[C@H]2O[C@@H](n3c(NCc4ccc(Cl)c(Cl)c4)nc4c(N)ncnc43)[C@H](O)[C@@H]2O)cc1,0.939 ± 0.0025
3,CCOc1ccccc1OC(c1ccccc1)C1CNCCO1 (stereo unspecified) [Reboxetine mesylate],1.2 ± 0.37
4,c1ccc(Cn2c(-c3ccc(OCC(C4CCNCC4)n4c(-c5ccccc5)nc5ccccc54)cc3)nc3ccccc32)cc1 (stereo unspecified) [Deltarasin],0.9797 ± 0.0069
5,CC1(C)C=C(CN2C/C(=C\c3ccc(F)cc3)C(=O)/C(=C/c3ccc(F)cc3)C2)C(C)(C)N1O,0.216 ± 0.0066
6,CC(C)(C)Cn1c(N)nc2ccc(-c3[nH]c(C(C)(C)C)nc3-c3ccc(F)cc3)nc21,1.34 ± 0.083
7,CCOC(=O)C1=C(C)NC(C)=C(C(=O)OCC)C1c1ccccc1/C=C/C(=O)OC(C)(C)C [Lacidipine],0.785 ± 0.011
8,COc1ccc(COc2ccc(Cc3cnc(N)nc3N)cc2OC)cc1,1.024 ± 0.0044
9,Cn1c(=O)cc(N2CCC[C@@H](N)C2)n(Cc2cc(F)ccc2C#N)c1=O [Trelagliptin],1.17 ± 0.22
10,CC(C=CC(=O)NO)=CC(C)C(=O)c1ccc(N(C)C)cc1 (stereo unspecified) [Trichostatin A (TSA)],0.177 ± 0.0076
11,CN(C(Cc1ccc(OS(=O)(=O)c2cccc3cnccc23)cc1)C(=O)N1CCN(c2ccccc2)CC1)S(=O)(=O)c1cccc2cnccc12 (stereo unspecified),0.992 ± 0.046
12,CC(NC(=O)C(O)c1cc(F)cc(F)c1)C(=O)NC1C(=O)N(C)c2ccccc2-c2ccccc21 (stereo unspecified),1.07 ± 0.058
13,CC(C)OC(=O)C1=CN(C(=O)c2ccc(F)c(F)c2)CC(C)(C)c2c1[nH]c1ccccc21,1.13 ± 0.041
14,O=C(NNc1ccccc1)c1ccncc1,1.06 ± 0.18
15,NNC(=O)c1ccncc1 [Isoniazid],1.1 ± 0.14
16,O=C(/C=C/c1ccc2ccccc2n1)c1ccncc1,0.186 ± 0.037
17,Cn1c(=O)cc(N2CCC[C@@H](N)C2)n(Cc2ccccc2C#N)c1=O [Alogliptin],1.1 ± 0.21
18,NCc1c[nH]c(=S)n1[C@@H]1CCc2c(F)cc(F)cc2C1 [(R)-Nepicastat HCl],1.121 ± 0.0038
19,CN(C)CCSSCCNC(=O)C1CCN(C(=O)CSc2ccc(Cl)cc2)CC1,1.05 ± 0.11
20,Cc1cc(N2CCOCC2)cc2[nH]c(-c3c(NCC(O)c4cccc(Cl)c4)cc[nH]c3=O)nc12 (stereo unspecified),0.799 ± 0.15
